Where “and” joins values, the source holds several entries; their conditions need not be identical. Identical values can stand only once. Bounds are passed on as bounds.

These results are taken from ChEMBL document CHEMBL1201862, “PubChem BioAssay data set” (2004).

A short description of the experiment: A High Throughput Confirmatory Assay used to Identify Novel Compounds that Inhibit Mycobacterium Tuberculosis in the absence of Glycerol using Purified and Synthesized Compounds (7). Type of experiment: functional.
Usually IC90 stands for the concentration needed for an effect of 90%. On to `O=C(c1ccc(CNc2c(N3CCCC3)c(=O)c2=O)cc1)N1CC=C(c2ccccc2)CC1`, for which the IC90 is > 68.8 µM (active) and > 79.4 µM (active).

Consider `CC1CCCN(C(=O)C2CCC(CNc3c(N4CCCCC4)c(=O)c3=O)CC2)C1` (stereo not drawn), for which the 90% effect concentration (IC90) was > 100 µM (active).

On to `COc1ccc(N2CCN(C(=O)c3ccc(CNc4c(N5CCOCC5)c(=O)c4=O)cc3)CC2)cc1`, for which the IC90 was > 100 µM (active).

For the compound `CC(=O)c1ccc(NC(=O)c2ccc(CNc3c(N4CCOCC4)c(=O)c3=O)cc2)cc1`, the concentration for an effect of 90% (IC90) is > 100 µM (active).

On to `CC1CCN(C(=O)c2ccc(CNc3c(N4CCCC4)c(=O)c3=O)cc2)CC1`, for which the IC90 was > 100 µM (active).

Consider `O=C(NCCc1ccc(Cl)cc1)c1ccc(CNc2c(N3CCOCC3)c(=O)c2=O)cc1`, for which the IC90 was > 100 µM (active).

In the case of `CC(C)OC(=O)CSc1ncnc2c1cnn2-c1ccccc1`, the concentration for an effect of 90% (IC90) is > 100 µM (active).

On to `O=C(C1CCC(CNc2c(N3CCCCC3)c(=O)c2=O)CC1)N1CCCCC1` (stereo not drawn), for which the 90% effect concentration (IC90) was > 100 µM (active).

Consider `O=C(c1ccc(CNc2c(N3CCCC3)c(=O)c2=O)cc1)N1CCc2ccccc2C1`, for which the concentration for an effect of 90% (IC90) was > 100 µM (active).

As for `CC1CCCN(C(=O)c2ccc(CNc3c(N4CCCCC4)c(=O)c3=O)cc2)C1` (stereo not drawn), the IC90 is > 100 µM (active).

For `CC1CC(C)CN(C(=O)C2CCC(CNc3c(N4CCCCC4)c(=O)c3=O)CC2)C1` (stereo not drawn), the IC90 is > 75 µM (active) and > 100 µM (active).

Consider `CC1CC(C)CN(C(=O)c2ccc(CNc3c(N4CCCC4)c(=O)c3=O)cc2)C1` (stereo not drawn), for which the IC90 was > 100 µM (active).

For the compound `O=C(NCCc1ccc(Cl)cc1)C1CCC(CNc2c(N3CCCCC3)c(=O)c2=O)CC1` (stereo not drawn), the IC90 is > 100 µM (active).
